Shown is part of a subset that was picked to be rich in hits.
TcdB inh – TcdB glycohydrolase inhibition | TcdB glycohydrolase enzymatic assay, plate reader | inhibition, % at 9.99 µM | hit rate 0.24% among 350,000 | AID 652162; in the data active = inhibition above about 10%
BoNT A protease – blocks Botulinum neurotoxin A light chain protease; hit rate 0.17% among 360,000; multiplex microsphere protease substrate cleavage, flow cytometry; inhibition, % at 10 µM; also: plate controls were buffer without enzyme for full effect and enzyme alone for no effect
Bead autofluor – compound fluorescence in toxin protease inhibitor counterscreen. fluorescence intensity (no concentration beside the values). compound autofluorescence counterscreen, microsphere flow cytometry; stronger effect = higher value. AID 624483. hit rate 3.1% among 360,000; in the data active = fluorescence intensity above about 16000; inconclusive = no clear call, values can overlap the other calls
Anthrax LF inh2 – inhibitors of Bacillus anthracis lethal factor protease; multiplex microsphere protease cleavage assay, LF; P15917; hit rate 0.12% among 360,000; inhibition, % at 10 µM; also: plate controls were buffer without enzyme for full effect and enzyme alone for no effect
BoNT-F LC inh – blocks Botulinum neurotoxin F light chain protease. Multiplex microsphere protease cleavage assay, flow cytometry. inhibition, % at 10 µM. hit rate 0.22% among 360,000; in the data active = inhibition above about 35%, passing the limit was not always enough; inconclusive = no clear call, values can overlap the other calls; also: plate controls were buffer without enzyme for full effect and enzyme alone for no effect
Active calls of the source: *; ? = inconclusive; . = no result given. Rule as the data show it, unless noted: active = inhibition above about 30%; inconclusive = no clear call, values can overlap the other calls; inactive = below that.

SMILES | TcdB inh | BoNT A protease | Bead autofluor | Anthrax LF inh2 | BoNT-F LC inh
COc1cc2nc(/C=C/c3cc(OC)c(OC)c(OC)c3)sc2cc1SC | . | 54.3* | 3237 | 21.3 | 12.7
Nc1ccccc1-c1nc2ccccc2[nH]1 | . | 1.3 | 22286* | -3.4 | 3.3
O=S(=O)(c1ccccc1)N1CCN(Cc2nnc(-c3ccccc3)o2)CC1 | 10.1* | -0.2 | 3598 | 0.8 | 1.2
O=S(=O)(/C=C/c1ccccc1)Nc1ccc(N2CCOCC2)cc1 | . | 0.1 | 2394 | -9.0 | -12.3
Cc1cc(NC(=O)c2ccco2)ccc1NC(=O)c1ccco1 | 1.2 | 0.5 | 5831 | 0.5 | 7.1
COc1ccccc1N1CCc2c(C)nc3c(OC)cccc3c21 | . | -1.6 | 22775* | 1.3 | -5.8
Cc1cc(Cl)ccc1OC(C)c1nnc(N)s1 (stereo unspecified) | . | -0.8 | 16493* | -2.3 | -1.2
C[C@@H]1CN([C@H](C)CO)S(=O)(=O)c2ccc(-c3cncnc3)cc2O[C@@H]1CN(C)C(=O)C1CCC1 | 0.1 | . | . | . | .
C/C=C/c1ccc([C@@H]2[C@@H](C#N)N(C(=O)Cc3ccccn3)[C@@H]2CO)cc1 | -0.7 | . | . | . | .
Clc1ccc(Nc2cc(-c3ccccc3)nc3ncnn23)cc1 | 0.7 | -6.0 | 3874 | ? | -23.4
Cc1c(NC(=O)c2ccccc2F)c(=O)n(-c2ccccc2)n1C | 0.5 | ? | 16314* | 2.4 | 0.2
O=C(NCCN1CCCC1)[C@H]1[C@H](CO)[C@H]2Cn3c(cccc3=O)[C@@H]1N2C(=O)NC1CCCC1 | -9.3 | . | . | . | .
C[C@H]1CN([C@@H](C)CO)C(=O)c2cccc(NC(=O)C3CCOCC3)c2O[C@H]1CN(C)C | 0.6 | . | . | . | .
Cc1ccc(C(=O)NN2C(=O)/C(=C/c3cn(C)c4ccccc34)SC2=S)cc1 | -0.2 | 42.7* | 2904 | 25.5 | 23.1
COC(=O)c1cn(N(C)c2ncc(C(F)(F)F)cc2Cl)c(=O)c2ccccc12 | . | -1.0 | 2383 | -3.8 | 3.0
C=CCn1c(SCc2cccc3ccccc23)nnc1-c1cccnc1 | . | 2.0 | 21679* | 1.6 | 3.1
COc1ccc(S(=O)(=O)Nc2ccc3c(c2)OCO3)cc1OC | -1.6 | ? | 18331* | 0.1 | -1.6
Cc1ccc(S(=O)(=O)CCC(=O)N2CCN(c3ccc(Cl)cc3)CC2)cc1 | 1.2 | -2.0 | 17240* | -2.3 | -2.8
COC(=O)[C@H]1[C@H](CO)[C@H]2Cn3c(ccc(C4=CCCC4)c3=O)[C@H]2N1C(=O)C1CCC1 | 2.1 | . | . | . | .
CCOc1cc(NS(=O)(=O)c2ccc(OC)cc2)c(OCC)cc1NC(=O)c1ccco1 | . | -0.5 | 22748* | -2.5 | -1.9
Cc1cc(C)n(-c2nc3ccccc3nc2N2CCCCCC2)n1 | . | 16.2 | 3565 | 13.0 | 11.0
O=C(NCc1ccco1)c1sc(=S)n2c1[nH]c(=O)c1ccccc12 | . | ? | 22207* | -0.5 | 3.1
CCC(=O)N1C[C@@H](O)COC[C@H]2O[C@H](CC(=O)NCc3ccccc3Cl)CC[C@@H]21 | 0.4 | . | . | . | .
C[C@H](CO)N1C[C@H](C)[C@H](CN(C)C(=O)Nc2ccnc(N3CCOCC3)c2)OCc2cn(nn2)CCCC1=O | 0.3 | . | . | . | .
Cc1ccc(C(=O)NC2CCN(S(=O)(=O)c3ccccc3)CC2)cc1 | 1.6 | 0.4 | 3657 | 0.6 | -2.9
SMILES | TcdB inh | BoNT A protease | Bead autofluor | Anthrax LF inh2 | BoNT-F LC inh
CCC(C)NC(=O)c1c(N)n(CCCOC)c2nc3ccccc3nc12 (stereo unspecified) | . | 7.6 | 17608* | -12.1 | 6.5
Cc1cc(C(=O)NCc2ccco2)no1 | . | 2.9 | 22251* | -0.7 | 4.4
CC1CC(C)CN(c2nc3c(c(=O)n(C)c(=O)n3C)n2CCSc2ncccn2)C1 (stereo unspecified) | -0.1 | -0.9 | 5808 | -2.3 | -8.6
CCCCNC(=O)COC(=O)c1ccc(F)cc1Cl | 1.6 | -0.8 | 3583 | -0.6 | -6.4
CS(=O)(=O)N1[C@@H](C#N)[C@H](c2ccccc2)[C@@H]1CO | -0.1 | . | . | . | .
O=C(NCc1ccccc1)[C@H]1[C@H](CO)[C@H]2Cn3c(ccc(-c4cccc(F)c4)c3=O)[C@@H]1N2 | 0.6 | . | . | . | .
COc1ccc(-c2nnc3n2N=C(C)CS3)cc1 | . | ? | 23552* | -1.3 | -1.1
COc1ccc(C2CC(c3ccccc3)=NN2S(=O)(=O)c2ccc(C)cc2)c(OC)c1 (stereo unspecified) | . | 0.8 | 20530* | 20.0 | 29.6
O=C(CSc1nc2c(c(=O)[nH]1)CCCC2)Nc1ccc(Cl)cc1F | 0.8 | 0.5 | 20550* | -2.9 | -0.2
CCOC(=O)N1CCC(NC(=O)CSCc2nc(-c3ccc(OC)c(OC)c3)oc2C)CC1 | . | ? | 20515* | -0.1 | -3.1
Cc1ccc(S(=O)(=O)N(C)C[C@H]2OCCCC[C@@H](C)Oc3ccc(NC(=O)Nc4ccccc4)cc3C(=O)N([C@@H](C)CO)C[C@@H]2C)cc1 | 0.7 | . | . | . | .
COCc1cn([C@@H]2C[C@@H]3O[C@@H](CO)CC[C@@H]3O[C@@H]2CCc2ccc(-c3ccc(OC)cc3)cc2)nn1 | -3.3 | . | . | . | .
COc1ccc(C(CNC(=O)c2ccc(S(=O)(=O)Nc3ccccc3OC)cc2)N2CCCC2)cc1 (stereo unspecified) | 1.0 | -4.0 | 19637* | -1.6 | -1.2
CSc1nc(-c2ccc(Cl)cc2)nn1S(=O)(=O)c1ccccc1 | . | 0.1 | 4249 | -6.4 | -2.4
C=C1CC(C)OC(c2ccccc2OCC(O)CN2CCCCC2)C1 (stereo unspecified) | 0.5 | ? | 21660* | 1.1 | -3.9
CCOC(=O)C1CCCN(Cc2cc(Br)ccc2OC)C1 (stereo unspecified) | . | 0.5 | 8933 | 2.6 | 4.2
O=C(NC1CCCC1)C(c1ccccc1)N(C(=O)c1csnn1)C1CCCC1 (stereo unspecified) | -0.1 | -3.1 | 3344 | 7.6 | -6.6
O=c1ccc2cc(O)c(O)cc2o1 | 13.2* | -0.8 | 5792 | -9.5 | -7.5
CC(=O)Nc1sc2c(c1CN1CCN(c3ccccn3)CC1)CCCC2 | 1.6 | 2.0 | 22350* | -1.8 | 1.5
C[C@@H]1CN([C@@H](C)CO)C(=O)Cc2cc(NS(=O)(=O)c3cn(C)cn3)ccc2O[C@H]1CN(C)Cc1ccc(Cl)c(Cl)c1 | 1.5 | . | . | . | .
C=CCn1c(SC(C)C(=O)NCc2ccc3c(c2)OCO3)nc2scc(-c3ccccc3)c2c1=O (stereo unspecified) | . | 0.6 | 16316* | 1.2 | 1.1
CSc1ccccc1NC(=S)Nc1ccccc1C(F)(F)F | . | 0.5 | 19907* | -1.3 | 0.6
c1ccc2c(c1)oc1c(NCC3CCCO3)ncnc12 (stereo unspecified) | . | 0.1 | 23180* | 0.5 | 2.4
C[C@H](CO)N1C[C@H](C)[C@H](CN(C)C(=O)CCCN(C)C)OCCCC[C@H](C)Oc2ccc(NC(=O)NC3CCCCC3)cc2C1=O | 1.0 | . | . | . | .
COc1cccc(-c2cc(C(=O)NCc3ccco3)no2)c1 | . | -2.8 | 24153* | -3.2 | -4.6
c1ccc(Nc2cc(-c3ccccc3)nc3ncnn23)cc1 | 1.5 | ? | 16695* | -3.9 | -4.9
CCOc1ccc(-c2nnn(CC(=O)NCCc3c[nH]c4ccccc34)n2)cc1 | . | 0.7 | 8532 | -8.7 | 1.3
O=[N+]([O-])c1cccnc1N1CCOCC1 | . | ? | 19529* | 4.7 | 8.5
CCCNC(=S)NNC(=O)c1cc(C2CC2)nc2ccccc12 | 1.2 | -0.1 | 5886 | 1.5 | -1.4

Screening data (PubChem)
